The source made the active and inactive calls. How the source made its calls: active means hit-call score of the fitted dose curve at least 0.9, where 1 is the maximum; inactive means score below 0.9.
Tests used:
[1] = ATG_CRE_CIS: Attagene CIS-FACTORIAL HepG2 Assay for human cAMP Responsive Element (CRE) binding protein 3 (AID 2282926); conditions: HepG2 CRE cis-reporter, Attagene multiplexed mRNA; actives raise or lower the signal
In short: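 HepG2 cells transiently transfected with cis-element-driven multiple reporter transcription units; CRE reporter mRNA measured 24 h after dosing by RT-PCR, 6-FAM labelling, HpaI digestion and capillary electrophoresis. Bidirectional fit versus DMSO baseline.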

[2] = target: CCAAT/enhancer-binding protein beta (Homo sapiens) (UniProt P17676); test: ATG_C_EBP_CIS: Attagene CIS-FACTORIAL HepG2 Assay for human CCAAT/Enhancer Binding Protein (C/EBP) beta (AID 2282927); conditions: HepG2 Attagene cis-factorial transcription factor reporter; actives raise or lower the signal
In short: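 HepG2 transiently transfected with multiplexed reporter units under cis-regulatory promoters reporting endogenous C/EBPb activity. After 24 h exposure, reporter mRNA assayed by RT-PCR, fluorescent labelling, HpaI digestion and capillary electrophoresis; bidirectional fitting versus DMSO.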

[3] = ATG_CMV_CIS: Attagene CIS-FACTORIAL HepG2 Assay for human CMV (Internal Marker) (AID 2282928); conditions: HepG2 CMV promoter reporter, transcription factor profiling; actives raise or lower the signal;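 further: endpoint acts as a background internal control marker rather than a target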
In short: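 Endogenous transcription factor activity read in HepG2 via transfected cis-promoter reporter units. After 24 h dosing, reporter mRNA measured by RT-PCR/capillary electrophoresis; gain or loss of signal fit relative to DMSO.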

[4] = ATG_DR4_LXR_CIS: Attagene CIS-FACTORIAL HepG2 Assay for human Liver X Receptor (LXR), DR4 submotif (AID 2282929); conditions: HepG2 Attagene DR4 cis-reporter, mRNA transcription; actives raise or lower the signal
In short: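 Fluorescence intensity of labelled reporter cDNA fragments, separated by capillary electrophoresis, gives the signal. HepG2 cells bearing cis-regulated reporter constructs were treated 24 h; activity fitted bidirectionally relative to DMSO negative control.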

[5] = target: Aryl hydrocarbon receptor (Homo sapiens) (UniProt P35869); test: ATG_Ahr_CIS: Attagene CIS-FACTORIAL HepG2 Assay for human Aryl Hydrocarbon Receptor (Ahr) (AID 2282930); conditions: HepG2 AhR cis-factorial reporter transcription; actives raise or lower the signal
In short: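 HepG2 cells transiently transfected with cis-element-driven multiplexed reporter units; endogenous AhR activity read as reporter mRNA 24 h after dosing, via RT-PCR, 6-FAM labelling, HpaI digestion and capillary electrophoresis. Bidirectional fit relative to DMSO.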

[6] = ATG_AP_1_CIS: Attagene CIS-FACTORIAL HepG2 Assay for human Activator Protein 1 (AP-1) (AID 2282931); conditions: HepG2 Attagene cis-factorial AP-1 reporter mRNA; actives raise or lower the signal
In short: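 Multiplexed HepG2 reporter assay, 24 h dosing. mRNA induction detected by RT-PCR plus capillary electrophoresis. Activity fitted in both directions against DMSO.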

[7] = ATG_AP_2_CIS: Attagene CIS-FACTORIAL HepG2 Assay for human Activator Protein 2 (AP-2) (AID 2282932); conditions: HepG2 AP-2 cis-reporter, Attagene transcription factor profiling; actives raise or lower the signal
In short: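 Multiplexed mRNA reporter assay in HepG2: cis-regulated units report endogenous factor activity after 24 h treatment. Fluorescence from capillary electrophoresis of RT-PCR products gives the signal, with DMSO as baseline.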

[8] = ATG_BRE_CIS: Attagene CIS-FACTORIAL HepG2 Assay for human Bone Morphogenetic Protein (BMP) Response Element (BRE) (AID 2282933); conditions: HepG2 BMP response element reporter, Attagene transcription factor profiling; actives raise or lower the signal
In short: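 After a 24 h chemical treatment, transiently transfected HepG2 cells were lysed for RNA; reporter transcripts were quantified by fluorescent RT-PCR and capillary electrophoresis, normalised to DMSO.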

[9] = target: Retinoic acid receptor alpha (Homo sapiens) (UniProt P10276); test: ATG_DR5_RAR_CIS: Attagene CIS-FACTORIAL HepG2 Assay for human Retinoic Acid Receptor Alpha (RARE), DR5 submotif (AID 2282934); conditions: HepG2 Attagene cis-factorial RARE DR5 reporter, mRNA; actives raise or lower the signal
In short: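 HepG2 cells transiently transfected with multiplexed reporter units; DR5 cis-element drives reporter through endogenous transcription factors. After 24 h dosing, reporter mRNA quantified by RT-PCR, fluorescent labeling, HpaI digestion and capillary electrophoresis; bidirectional fitting versus DMSO.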

[10] = target: Transcription factor E2F1 (Homo sapiens) (UniProt Q01094); test: ATG_E2F_CIS: Attagene CIS-FACTORIAL HepG2 Assay for human E2F Transcription Factor 1 (AID 2282935); conditions: HepG2 Attagene cis-reporter, E2F reporter RNA transcripts; actives raise or lower the signal
In short: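 Measures reporter transcript levels via RT-PCR with capillary electrophoresis detection in HepG2 cells harboring cis-regulated reporter units; 24 h post-dose; bidirectional curve fitting with DMSO as baseline.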

Measured: AC50

Sequence of Transcription factor E2F1 (Homo sapiens) (Q01094 whole entry, looked up): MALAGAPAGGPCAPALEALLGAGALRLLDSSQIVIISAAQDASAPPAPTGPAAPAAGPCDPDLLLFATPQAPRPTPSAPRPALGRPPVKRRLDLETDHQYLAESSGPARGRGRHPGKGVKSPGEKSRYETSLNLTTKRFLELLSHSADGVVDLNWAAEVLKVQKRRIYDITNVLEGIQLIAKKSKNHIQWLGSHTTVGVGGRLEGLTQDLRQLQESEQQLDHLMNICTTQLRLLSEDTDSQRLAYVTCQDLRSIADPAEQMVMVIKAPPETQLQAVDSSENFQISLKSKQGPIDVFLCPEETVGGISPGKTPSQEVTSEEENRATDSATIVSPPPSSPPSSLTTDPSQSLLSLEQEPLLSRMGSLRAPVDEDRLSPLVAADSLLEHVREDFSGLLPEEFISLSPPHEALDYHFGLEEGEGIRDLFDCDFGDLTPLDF
Sequence of Aryl hydrocarbon receptor (Homo sapiens) (P35869 whole entry, looked up): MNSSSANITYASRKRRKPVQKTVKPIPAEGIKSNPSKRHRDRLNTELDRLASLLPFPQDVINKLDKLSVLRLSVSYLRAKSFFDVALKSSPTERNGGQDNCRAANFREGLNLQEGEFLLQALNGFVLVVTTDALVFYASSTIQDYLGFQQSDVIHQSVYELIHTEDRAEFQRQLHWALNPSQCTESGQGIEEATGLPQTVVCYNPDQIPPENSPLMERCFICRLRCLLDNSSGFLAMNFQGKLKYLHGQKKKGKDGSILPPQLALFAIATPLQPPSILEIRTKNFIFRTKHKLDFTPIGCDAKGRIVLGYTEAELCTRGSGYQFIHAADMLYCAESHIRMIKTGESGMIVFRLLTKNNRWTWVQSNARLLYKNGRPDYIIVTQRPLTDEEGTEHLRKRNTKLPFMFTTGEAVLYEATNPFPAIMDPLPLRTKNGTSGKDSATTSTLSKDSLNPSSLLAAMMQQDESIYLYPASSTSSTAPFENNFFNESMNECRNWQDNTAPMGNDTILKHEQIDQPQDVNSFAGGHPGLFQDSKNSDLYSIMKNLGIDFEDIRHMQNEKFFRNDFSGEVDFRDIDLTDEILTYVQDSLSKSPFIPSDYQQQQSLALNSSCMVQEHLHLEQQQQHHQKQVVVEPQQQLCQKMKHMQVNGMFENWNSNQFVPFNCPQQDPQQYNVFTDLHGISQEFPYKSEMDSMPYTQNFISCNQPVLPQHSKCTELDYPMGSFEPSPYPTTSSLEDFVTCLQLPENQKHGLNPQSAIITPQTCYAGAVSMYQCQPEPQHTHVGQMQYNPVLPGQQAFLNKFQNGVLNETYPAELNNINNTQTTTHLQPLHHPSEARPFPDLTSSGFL
Sequence of Retinoic acid receptor alpha (Homo sapiens) (P10276 whole entry, looked up): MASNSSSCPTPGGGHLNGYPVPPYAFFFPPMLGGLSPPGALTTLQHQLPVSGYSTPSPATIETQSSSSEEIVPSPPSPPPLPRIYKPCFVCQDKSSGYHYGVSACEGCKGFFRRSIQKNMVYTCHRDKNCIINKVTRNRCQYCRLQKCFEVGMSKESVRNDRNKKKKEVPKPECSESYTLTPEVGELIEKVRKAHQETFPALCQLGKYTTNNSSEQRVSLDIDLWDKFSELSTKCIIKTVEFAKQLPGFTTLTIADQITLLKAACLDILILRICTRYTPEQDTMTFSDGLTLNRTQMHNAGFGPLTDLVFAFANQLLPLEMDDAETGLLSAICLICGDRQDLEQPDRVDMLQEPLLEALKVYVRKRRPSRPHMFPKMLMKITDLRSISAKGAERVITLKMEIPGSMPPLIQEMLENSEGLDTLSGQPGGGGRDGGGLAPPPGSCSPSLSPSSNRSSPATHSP
Sequence of CCAAT/enhancer-binding protein beta (Homo sapiens) (P17676 whole entry, looked up): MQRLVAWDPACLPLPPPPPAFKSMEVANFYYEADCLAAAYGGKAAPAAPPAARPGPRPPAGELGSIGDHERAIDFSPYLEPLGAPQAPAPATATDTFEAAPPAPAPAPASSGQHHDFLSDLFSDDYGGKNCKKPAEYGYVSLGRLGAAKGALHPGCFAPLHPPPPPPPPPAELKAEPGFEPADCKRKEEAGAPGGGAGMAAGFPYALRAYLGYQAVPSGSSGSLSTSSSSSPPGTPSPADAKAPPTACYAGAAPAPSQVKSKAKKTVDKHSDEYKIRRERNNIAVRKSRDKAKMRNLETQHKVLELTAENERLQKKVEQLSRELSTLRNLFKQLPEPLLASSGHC

CC(C)CCO
inactive: all assays above

O=C1CCC(N2C(=O)c3ccccc3C2=O)C(=O)N1 (stereo not given)
inactive: all assays above

COC(=O)CC(=O)OC
inactive: all assays above

CC(C)CCCCCCOC(=O)c1ccc(C(=O)OCCCCCCC(C)C)c(C(=O)OCCCCCCC(C)C)c1
inactive: all assays above

CCN(C(=O)c1cc(C)cc(OC[C@H](C)Nc2ccncc2)c1)C(C)C
active: [4] 67.5 µM
inactive: all other assays above

CC1(C)C(=O)N(Br)C(=O)N1Br
active: [5] 68.5 µM
inactive: all other assays above

COc1ccc(/C=C/S(=O)(=O)NC(=O)c2ccc(C)cc2Cl)cc1
inactive: all assays above

CC[C@H]1CC[C@H](NCc2cc3c(cc2OC)[C@H]2C[C@H]2C(=O)N3C)[C@H](c2ccccc2)N1
active: [1] 58.6 µM | [2] 15.9 µM | [7] 55.4 µM
inactive: all other assays above

CCn1nc(Cc2ccccc2)cc1C1CCN(C[C@H]2C[C@H](N(C)[C@@H](C(=O)O)C(C)C)C[C@@H]2c2cccc(F)c2)CC1
active: [4] 100 µM
inactive: all other assays above

CC(=O)c1ccc2c(c1)[C@H](NC(=O)c1ccc(F)cc1)[C@@H](O)C(C)(C)O2
inactive: all assays above

CN(C)c1ccc(Cc2ccc(N(C)C)cc2)cc1
active: [3] 70.4 µM | [6] 65 µM | [8] 61.9 µM
inactive: all other assays above

C1N2CN3CN1CN(C2)C3
inactive: all assays above

Cc1ccc(C)c(O)c1
inactive: all assays above

O=C1OC(=O)C2C3C=CC(C3)C12 (stereo not given)
inactive: all assays above

CCCC(=O)OCC
inactive: all assays above

CCCN(C1CCN(C(=O)C2CCNCC2)CC1)[C@@H]1CCc2ccc(OC)cc2C1
active: [4] 68.6 µM | [5] 32.9 µM | [7] 82.6 µM | [8] 53.3 µM
inactive: all other assays above

O=C(O)c1cc(N=Nc2ccc(S(=O)(=O)Nc3ccccn3)cc2)ccc1O
inactive: all assays above

CCC(C)(C)C(=O)O[C@H]1C[C@@H](C)C=C2C=C[C@H](C)[C@H](CC[C@@H]3C[C@@H](O)CC(=O)O3)[C@H]21
inactive: all assays above

CCOC(=O)CC(CC(=O)OCC)(OC(C)=O)C(=O)OCC
inactive: all assays above

CC(C)(O)c1coc(S(=O)(=O)NC(=O)Nc2c3c(cc4c2CCC4)CCC3)c1
inactive: all assays above

Fc1ccccc1[C@@H](F)COC1CCC(Nc2ncnc3[nH]ncc23)CC1 (stereo not given in full)
active: [1] 25.5 µM | [3] 24.4 µM | [8] 24.6 µM | [10] 25.6 µM
inactive: all other assays above

CC(C)CC(C)(O)C#CC(C)(O)CC(C)C (stereo not given)
inactive: all assays above
